# Assay results reported in PubChem BioAssay (NCATS).
# Inconclusive results are not listed. Where a call stands in place of a potency, no number is given. Calls of active or inactive are those of the source. The call rests on the fitted dose curve; in most records, active means well fitted curve in the direction sought with a large enough effect; inconclusive means small, poorly fitted or top-dose-only effect, or another doubt; inactive means no such curve, though single readings can be large; an effect the other way counts as inactive or inconclusive.
# How the values were obtained:
# [1] = biological target: Alpha-galactosidase A (Homo sapiens) (UniProt P06280); experiment: Counterscreen for Glucocerebrosidase Inhibitors: qHTS Assay for Human alpha-Galactosidase at pH 4.5 (AID 992)
# Method in brief: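 Citrate buffer pH 4.5, Tween-20 0.005%. Enzyme 2 nM, substrate 80 uM, 20 min RT. Stop pH 10. Fluorescence Ex 365/Em 440. AC50 by Hill fit.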
# [2] = biological target: alpha-glucosidase (Oryza sativa, rice) (UniProt Q653V4); experiment: Counterscreen for Glucocerebrosidase Inhibitors: qHTS Assay for Rice alpha-Glucosidase at pH 5.0 (AID 997)
# Method in brief: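 Endpoint fluorogenic assay at pH 5.0: compounds (0.7 nM to 77 uM) titrated against 4 nM rice enzyme and 400 uM 4-MU-alpha-glucoside for 20 min at room temperature; NaOH/glycine stop, read ex 365/em 440 nm, Hill-fitted AC50.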
# [3] = Cell Viability - LYMP2-018 (AID 985); further: nearly all actives have a fitted effect of over 50% in size
# Method in brief: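 Viability read as CellTiter-Glo luminescence (cellular ATP) after 24 hr compound exposure at 37 C of 2500 LYMP2-018 lymphoblastoid cells/well, pre-plated 5 hr. Hill-equation modelling gave AC50.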
# [4] = Cell Viability - LYMP2-020 (AID 986); further: series mostly up to about 92 µM; nearly all actives have a fitted effect of over 55% in size
# Method in brief: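 Cytotoxicity in qHTS format: luminescent ATP readout from CellTiter-Glo after 24 h compound exposure at 37 C in complete medium. LYMP2-020 lymphoblastoid cells were seeded at 2500/well; concentration-response data fitted to the Hill equation for AC50.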
# [5] = Cell Viability - LYMP2-022 (AID 987); further: nearly all actives have a fitted effect of over 55% in size
# Method in brief: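 Cytotoxicity read as decreased cellular ATP (CellTiter-Glo luminescence, 30 min room temperature) after 24 hours compound exposure of 2500 lymphoblastoid LYMP2-022 cells/well at 37 C. Concentration-response data fitted with standard Hill equation for AC50.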
# [6] = Cell Viability - LYMP2-026 (AID 989); further: nearly all actives have a fitted effect of over 50% in size
# Method in brief: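 Cytotoxicity read as ATP-dependent luminescence (CellTiter-Glo, 30 min room temperature) after 24 h compound treatment at 37 C. LYMP2-026 lymphoblastoid line seeded at 2500 cells/well; AC50 derived by standard Hill equation.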
# [7] = Cell Viability - LYMP1-002 - Assay at 24 hr (AID 993)
# Method in brief: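 qHTS cytotoxicity at 24 h: CellTiter-Glo ATP luminescence in lymphoblastoid line LYMP1-002 incubated with compound at 37 °C. Concentration-response modeled with the Hill equation for AC50; tetraoctylammonium bromide served as positive control.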
# [8] = Cell Viability - LYMP1-002 - Assay at 40 hr (AID 994); further: nearly all actives have a fitted effect of over 60% in size
# Method in brief: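 Cytotoxicity was read as loss of cellular ATP (CellTiter-Glo luminescence) after 40 hr compound exposure at 37 C of 2500 LYMP1-002 lymphoblastoid cells per well. Concentration-response data were fitted with the standard Hill equation to give AC50.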
# Sequence of Alpha-galactosidase A (Homo sapiens) (P06280 whole entry, looked up): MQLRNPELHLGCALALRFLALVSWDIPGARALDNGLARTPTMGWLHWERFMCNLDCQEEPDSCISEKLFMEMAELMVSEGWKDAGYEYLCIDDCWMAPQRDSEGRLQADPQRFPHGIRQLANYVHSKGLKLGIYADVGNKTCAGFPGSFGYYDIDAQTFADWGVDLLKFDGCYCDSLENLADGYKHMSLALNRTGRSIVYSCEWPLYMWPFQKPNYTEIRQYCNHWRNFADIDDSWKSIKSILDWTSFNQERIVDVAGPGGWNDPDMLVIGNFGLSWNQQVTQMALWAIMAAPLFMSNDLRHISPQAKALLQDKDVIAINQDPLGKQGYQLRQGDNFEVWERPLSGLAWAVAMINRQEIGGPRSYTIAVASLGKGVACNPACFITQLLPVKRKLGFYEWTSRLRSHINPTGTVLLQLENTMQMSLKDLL
smiles,measurement,setting,value
CN1CCc2ccccc2Cc2[nH]c3ccccc3c2CC1,outcome,[1],inactive
same,outcome,[2],inactive
O=c1cc(-c2ccccc2)oc2ccccc12,Potency,[3],inactive
same,Potency,[4],inactive
same,Potency,[5],inactive
same,Potency,[6],inactive
same,Potency,[7],inactive
same,Potency,[8],inactive
COc1ccccc1N1CCN(CCCCNS(=O)(=O)c2cccc3c(N(C)C)cccc23)CC1,outcome,[1],inactive
same,outcome,[2],inactive
Cn1cc(C2=C(c3ccc(Cl)cc3Cl)C(=O)NC2=O)c2ccccc21,outcome,[1],inactive
same,outcome,[2],inactive
COC1=C(OC)C(=O)c2ccccc2C1=O,outcome,[1],inactive
same,outcome,[2],inactive
